This is part of a sample that, as a whole, favours compounds with a hit. Of some 83,000 tested, about 20% had one in any assay.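 Values shown are percent growth following 48 h exposure of cells in 96-well plates to a single concentration of compound; below 10 was considered active.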 A number with no mark means an inactive call. Active and inactive are the calls of the source.

For the test, the system named is NCI-H23 lung. Put plainly: NCI-60 one-dose screen, 48 h (100 = growth as untreated, 0 = no growth, -100 = all killed). The settings on record: 10 µM unless noted. On the procedure: Growth inhibition of the NCI-H23 human Non-Small Cell Lung tumor cell line is measured as a screen for anti-cancer activity. Cells are grown in 96 well plates and exposed to the test compound for 48 hours. Compounds are tested at a single concentration, which is 10^-5 M for most compounds. The reported endpoint is percent growth (GI% or GIPRCNT), where numbers from 0 - 100% represent growth inhibition, and numbers from -100% - 0 represent cell death. For example, a value of 40 represents 60% growth inhibition. A value of 0 means no net growth occurred over the course of the experiment. A value of -40 indicates 40% of cells at the beginning of the experiment died by the end of the experiment. A value of -100 means all cells are dead at the end of the experiment.
NCI-60 Human Tumor Cell Lines Screen was performed using the standard one-dose NCI protocol, which is described in more detail at https://dtp.cancer.gov/discovery_development/nci-60/default.htm.
Compounds with GIPRCNT values below 10 were considered active. Activity score was based on GIPRCNT using the following formula: […]
Score is 0 for GIPRCNT values of 100 or above, 50 for GIPRCNT values of 0, and 100 for GIPRCNT values of -100.
On to `Cc1cc(N)c2cc(NC(=O)/C=C\c3ccccc3Cl)ccc2n1`, for which the growth was -85.4% (active). In the case of `C=CCc1c(O)c(C(=O)/C=C/c2ccc(Cl)cc2)c(OC)c2ccoc12`, the growth was 57.1%. For `N#CC1=C(c2ccc(Cl)cc2)Nc2c(c(-c3ccc(Cl)cc3)nn2-c2ccccc2)C12C(=O)Nc1ccc(Cl)cc12` (stereo not given), the growth was 42.3%.

Turning to `Cc1ccc(C(C(N)=O)C(C(N)=O)c2ccccc2)cc1` (stereo not given), the growth is 111%. Then `CN(C)CCCC1(c2ccc(F)cc2)OCc2cc(-c3cccc4[nH]ccc34)ccc21` (stereo not given), with 75.2%.

With `COc1cc2c(c(OC)c1OC)-c1ccc(OC)c(=O)cc1[C@@H](NC(=O)CCl)CC2`, the growth was 5.73% (active). In the case of `COc1ccc(C/C(C)=C(/c2ccc(OCCN3CCCCC3)cc2)c2ccc(OC(=O)NCc3ccccc3)cc2)cc1`, the growth was -84.6% (active). Then `O=[N+]([O-])c1ccc(S(=O)(=O)N2CCN(C3=NS(=O)(=O)c4ccccc4N3c3ccccc3)CC2)cc1`, with 87.2%.

`CCOc1nc(-c2ccccc2)cc2c(O)c(C(=O)NN)[nH]c(=O)c12`: the growth was 117%. The figure for `Cc1cnc(C(=O)NNc2nc3sc4c(c3c(=O)n2C)C(C)CCC4)cn1` (stereo not given) is 5.46% (active).

Regarding `N#CC1CCc2c(c(-c3cn[nH]c3C(F)(F)F)nc3c(F)cc4[nH]ncc4c23)C1` (stereo not given), the growth was 25.3%. With `O=C1c2cccnc2C(=O)c2c1c(C(=O)NCCn1ccnc1)c1ccccn21`, the growth was 5.02% (active). In the case of `O=C(/C=C/c1cccs1)c1ccc(Cl)nc1`, the growth is 102%. With `COc1cccc(NC(=O)Cn2cc(CN3CCN(c4ccnc5cc(Cl)ccc45)CC3)nn2)c1`, the growth was 95%. Turning to `C/C(=C(/c1ccc(Cl)cc1)c1ccc(OCCN2CCCC2)cc1)c1ccc(Cl)cc1`, the growth is 80.3%. For `Nc1nc(=S)c2ncn(C3OC(COP(=O)(O)O)C(O)C3O)c2[nH]1` (stereo not given), the growth was 14.5%. Turning to `CCCCCCCCCCCCCCCC(N)c1ccccc1` (stereo not given), the growth is -24.4% (active). With `CC1=C(C(=O)OC(C)C)C(c2ccc3c(c2)OCO3)NC(=S)N1` (stereo not given), the growth is 99.2%. For the molecule `CCN(CC)c1ccc(/C=C/C(=O)c2ccc(Nc3nc(Nc4ccccc4)nc(Nc4ccccc4)n3)cc2)cc1`, the growth is 62.5%. For `CN(C)CCCn1c2c(c3ncccc3c1=O)C(=O)c1ccccc1-2`, the growth is 54.8%. As to `CCO/C=N/C1=C(C#N)C(c2ccc(OC)cc2)c2sc3c(F)cccc3c2O1` (stereo not given), the growth is 48.9%. For `Clc1ccc(Nc2nnc(COc3ccccc3)c3ccccc23)cc1`, the growth is 4.18% (active). Then `O=C(CSc1nc2sc3c(c2c(=O)n1-c1ccccc1)CCCCC3)N/N=C/c1ccc(F)cc1`, with 37.7%. Take `N#Cc1c(-c2ccc(Cl)cc2)nc(SCC(=O)NC2=NN=C(c3ccccc3)CS2)[nH]c1=O`: the growth was 76.3%. On to `CC[C@@H](C(=O)[C@@H](C)[C@@H](O)[C@H](C)[C@@H]1O[C@@H]([C@@H](CC)C(=O)NCCc2ccc(F)cc2)CC[C@@H]1C)C1O[C@]2(C=CC(=O)[C@]3(CC[C@@](C)([C@H]4CC[C@](O)(CC)[C@H](C)O4)O3)O2)[C@H](C)C[C@@H]1C` (stereo not given in full), for which the growth is 24.8%.

As for `N#C/C(=C/c1ccc([N+](=O)[O-])cc1)n1nnc2cc(F)c(F)cc21`, the growth is 93.8%. The figure for `C[C@@H]1CCC[C@H]1CC(N)C(=O)O` (stereo not given in full) is 97.2%; for `COCCNC(=O)c1ccc(-c2nc3ccc4[nH]ncc4c3c3c2CCCC3)cc1` it is 43.5%; for `COC(=O)c1n[nH]c2ccc3nc(-c4cn[nH]c4C(F)(F)F)c4c(c3c12)CCCC4` it is 56%. With `CCSc1nc(NC)c2cc(-c3ccc(C(F)(F)F)cc3)ccc2n1`, the growth was 94.3%. Turning to `COc1ccc(-c2cn(-c3cc(OC)c(OC)c(OC)c3)c(=O)n2C(C)=O)cc1`, the growth was 94.9%. Regarding `O=C(Cn1c(=O)sc2ccccc21)NNS(=O)(=O)c1ccccc1[N+](=O)[O-]`, the growth is 98.6%.

For the molecule `Cc1ccc(/C=N/Nc2nc(Nc3ccccc3)nc(-n3nc(C)cc3C)n2)cc1`, the growth is 54.8%. With `CCN(CC)C(=S)SC(SC(=S)N(CC)CC)C(=O)c1nnn(-c2ccc([N+](=O)[O-])cc2)c1C`, the growth was 98.4%. Turning to `CC/C(=C(/c1ccc(Cl)cc1)c1ccc(OCCN2CCCC2)cc1)c1ccc(OC)cc1`, the growth is 52.9%. Turning to `O=C(CCCCC1CCSS1)Nc1ncnc2n[nH]c(-c3ccc(Oc4ccccc4)cc3)c12` (stereo not given), the growth was 59.2%. Regarding `COc1cc(-c2nc3cc(Cl)c(Cl)cc3[nH]2)ccc1OCC(=O)N=Nc1c(O)[nH]c2ccc([N+](=O)[O-])cc12`, the growth was 84.3%.

On to `COc1ccccc1NC(=O)Cn1cc(CN2CCN(c3ccnc4cc(Cl)ccc34)CC2)nn1`, for which the growth was 89.2%. Consider `C=C(C)[C@@H]1CC[C@]2(C)[C@H](CC=C3[C@@H]4[C@H](C)[C@@H](C)CC[C@]4(CO)CC[C@]32C)[C@@]1(C)CCCN`, for which the growth is 60.9%.

With `CN(C)CCCC1(c2ccc(F)cc2)OCc2cc(-c3cncc4ccccc34)ccc21` (stereo not given), the growth is 77.6%.

The values above are taken from PubChem BioAssay (NCI).
